PubChem BioAssay (NCI)
Compounds without any hit were thinned out: in the full panel of roughly 79,000, 15% have a hit. Activity calls are given as the source filed them. Cut-off read from the data, not from the text of the source: active = growth inhibition above about 70%; inactive = the rest.

experiment: NCI Yeast Anticancer Drug Screen. Data for the CLN2oe strain (AID 163);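 note: 0% = growth of vehicle-only control cultures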; details: S. cerevisiae CLN2oe strain, at 100.0 µM, stronger effect = higher value
Procedure, shortened: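 Growth of a genetically modified yeast strain is measured after compound exposure and compared with cultures given vehicle alone.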

Row | Compound | growth inhibition
1 | CC(CN(C)C)C(=O)/C=C/c1ccc(Cl)c(Cl)c1 (stereo not given) | 74% (active)
2 | CCCCCCNCCCNc1c2cc(OC)ccc2nc2cccc([N+](=O)[O-])c12 | 96% (active)
3 | NC(=S)N1N=C2c3ccccc3CC[C@H]2[C@@H]1c1ccc(Cl)cc1 | 86% (active)
4 | C/C(=N/NC(=S)Nc1ccccc1C)c1ccccn1 | -11% (inactive)
5 | O=C1/C(=C/c2ccc(Cl)c(Cl)c2)CNC/C1=C\c1ccc(Cl)c(Cl)c1 | 79% (active)
6 | CC(C)OP(=O)(OC(C)C)C(=NCCO)NNc1ccc([N+](=O)[O-])cc1 | 90% (active)
7 | N#CCC(=O)N/N=C(\c1ccccc1)C(c1ccccc1)C1(O)C(=O)Nc2c(Cl)ccc(Cl)c21 (stereo not given) | -11% (inactive)
8 | CC(C)(CN1CCCCC1)C(=O)CC(SCCS(=O)(=O)O)c1ccccc1 (stereo not given) | 31% (inactive)
9 | CCCCN(CCCC)c1ccc(N=Nc2ccc(S(=O)(=O)O)cc2)cc1 | 96% (active)
10 | c1ccc2nc3c(nc2c1)sc1ccccc13 | 34% (inactive)
11 | O=C1c2ccccc2-c2ccc(N=Cc3ccccc3)cc21 | 24% (inactive)
12 | CNC(=S)N/N=C(/C)CCC/C(C)=N/NC(=S)NC | 97% (active)
13 | Nc1ccc(/C=C/c2ccc3cccnc3c2)cc1 | 0% (inactive)
14 | COc1ccc2c3c1OC(C)C31CC(=O)CCC1CC2 (stereo not given) | 8% (inactive)
15 | CCOC(=O)Nc1ccc(C)c(NC(=O)OCC)c1 | 23% (inactive)
16 | O=C(c1cc(=O)c2ccc(O)cc2o1)c1ccc(Cl)cc1Cl | 92% (active)
17 | CCCNC(=O)OCc1c(COC(=O)NCCC)c(-c2ccc(Cl)c(Cl)c2)n2c1CCC2 | 20% (inactive)
18 | O=C(Cc1ccccc1)NN1C(=O)C(Cl)C1c1cc(Br)cc(Br)c1O (stereo not given) | 86% (active)
19 | CCOC(=O)C(Cc1c2ccccc2cc2ccccc12)(NC(C)=O)C(=O)OCC | -2% (inactive)
20 | O=[N+]([O-])/C=C/c1cc2ccc3ccccc3c2[nH]1 | 87% (active)
21 | O=S1(=O)CCC2=CC(C(F)(F)F)=CC(C(F)(F)F)=CN21 | 98% (active)
22 | O=C(Cc1ccccc1)NNc1nc(NNC(=O)c2ccncc2)nc(Nc2ccc([N+](=O)[O-])cc2)n1 | 7% (inactive)
23 | CCCCS/C(=C(/C#N)C(N)=O)c1cc2c([nH]1)CCCC2 | 56% (inactive)
24 | O=C(O)c1ccccc1C(=O)OC1CCc2ccccc2C1 (stereo not given) | 62% (inactive)
25 | CCOC(=O)/C(=C\c1cccc(C)c1)C(C)=O | 99% (active)
26 | NC(=S)N/N=C1\c2ccccc2CCC1CCC1(O)CCc2ccccc2C1=O (stereo not given) | 82% (active)
27 | Cc1cccc2c(Cl)c3cccc(C)c3nc12 | -3% (inactive)
28 | CC(C)OC(=O)NNc1c(Cl)cc(Cl)cc1Cl | 18% (inactive)
29 | N#CSCC1COc2ccccc2O1 (stereo not given) | 98% (active)
30 | CC1=NN(C(=O)c2ccccc2O)C(=O)/C1=C/c1ccco1 | 95% (active)
